SW480 rereplic = A quantitative high throughput screen for small molecules that induce DNA re-replication in SW480 colon adenocarcinoma cells | SW480 DNA re-replication, Hoechst DNA content imaging, 48 h | actives 1.8% (n = 340,000) | AID 624297, 2012 | Potency, µM (highest dose often 46.1 µM), for inactives: at the highest dose re-replication activation, hits mostly activators; note: % of control where 0% means no effect; nearly all actives have a fitted effect of over 55% in size
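SW480 cells exposed to compounds for 48 hr at 37 C, 5% CO2, then Hoechst-stained 40 min. Nuclear DNA content imaged by fluorescence scanning (405 nm excitation, 500-530 nm emission); re-replication scored as increased high-intensity nuclei.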
Gal4-VP16 FLuc = VP16 counterscreen qHTS for inhibitors of ROR gamma transcriptional activity. Drosophila S2 Gal4-VP16 UAS-luciferase, luminescence, 20 h. Potency, µM (series often up to 53.6 µM), inactives show top-dose activity, negative = inhibition, hits mostly inhibitors. actives 3.5% (n = 310,000). AID 2546, 2010;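 note: Gal4-VP16 expression switched on by copper sulfate through the metallothionein promoter; % is set by controls: 0 for no effect and ±100 for the full control effect; nearly all actives have a fitted effect of over 50% in size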
KB-3-1 cytotox = qHTS assay for MDR1-selective chemotherapeutics: Primary screen using the parental adenocarcinoma cell KB-3-1; KB-3-1 viability, CellTiter-Glo ATP luminescence, 72 h; Potency, µM (top dose mostly 46.1 µM), most hits filed as cytotoxic; actives 1.4% (n = 400,000); note: % is set by controls: 0 for no effect and ±100 for the full control effect; nearly all actives have a fitted effect of over 60% in size
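Multi-concentration cytotoxicity screen in KB-3-1 cells grown in DMEM lacking phenol red with 10% FBS. After 72 h at 37 °C with compound, ATP-dependent luminescence was recorded.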
RORgamma inh = qHTS for inhibitors of ROR gamma transcriptional activity; Nuclear receptor ROR-gamma (Mus musculus), P51450; Potency, µM (titrated, usually from 53.6 µM), inactives show at the highest dose activity change, negative = inhibition, most hits filed as inhibitors; actives 5.4% (n = 310,000); Drosophila S2 Gal4-RORgamma UAS-luciferase reporter, 20 h; note: % is set by controls: 0 for no effect and ±100 for the full control effect; nearly all actives have a fitted effect of over 60% in size
Target sequence (P51450 whole entry, looked up, the tested form may be a part): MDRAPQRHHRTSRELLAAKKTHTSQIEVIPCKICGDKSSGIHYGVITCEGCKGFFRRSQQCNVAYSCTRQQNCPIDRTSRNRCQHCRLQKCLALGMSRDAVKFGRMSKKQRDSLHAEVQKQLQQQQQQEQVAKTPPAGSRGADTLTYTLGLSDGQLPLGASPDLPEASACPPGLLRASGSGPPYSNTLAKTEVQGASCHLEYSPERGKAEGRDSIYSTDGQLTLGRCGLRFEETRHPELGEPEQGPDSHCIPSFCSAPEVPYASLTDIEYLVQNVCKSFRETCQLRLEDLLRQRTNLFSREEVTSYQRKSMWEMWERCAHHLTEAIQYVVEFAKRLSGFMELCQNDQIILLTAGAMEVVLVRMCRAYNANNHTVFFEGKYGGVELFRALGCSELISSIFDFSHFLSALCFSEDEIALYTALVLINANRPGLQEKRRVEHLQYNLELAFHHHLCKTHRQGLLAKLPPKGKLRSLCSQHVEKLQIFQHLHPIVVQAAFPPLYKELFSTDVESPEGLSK
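ROR gamma transcriptional activity was tracked as Gal4-UAS luciferase output in stably transfected Drosophila Schneider cells, with compound added 1 hr before 700 uM copper sulfate induction and a 20 hr ambient-temperature incubation.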
MCF10A rerep = A quantitative high throughput screen for small molecules that induce DNA re-replication in MCF 10a normal breast cells. MCF 10A DNA re-replication, Hoechst nuclear intensity, 48 h. actives 2.9% (n = 350,000). Potency, µM (series often up to 46.1 µM), for inactives: at the top dose activity, positive = re-replication, most hits filed as activators; note: % of control where 0% means no effect; nearly all actives have a fitted effect of over 50% in size
KB-V1 MDR tox = qHTS assay for MDR1-selective chemotherapeutics: Primary screen using the drug-selected MDR subline cells KB-V1; KB-V1 MDR cells viability, CellTiter-Glo, 72 h; Potency, µM (titrated, usually from 46.1 µM), most hits filed as cytotoxic; actives 3.4% (n = 400,000); AID 1347076, 2019; note: % is set by controls: 0 for no effect and ±100 for the full control effect; nearly all actives have a fitted effect of over 60% in size
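Cytotoxicity via CellTiter-Glo luminescence after 72 h compound exposure at 37 degrees C. Cells: drug-selected KB-V1 line, DMEM phenol-red free plus 10% FBS. Compounds tested at multiple concentrations; normalized data fitted to concentration-effect curves.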
Active calls of the source: *; i = inactive; ? = inconclusive; · = no result given; ! = not confirmed by another sample; [ ] = remark or other dose. In the library only some 10% were active in any assay of this set; here they are far more common. Calls come from the whole dose curve; as a rule, active = well fitted curve in the direction sought with a large enough effect; inconclusive = small, poorly fitted or top-dose-only effect, or another doubt; inactive = no such curve, though single readings can be large; an effect the other way counts as inactive or inconclusive. Potency is the fitted concentration of half-maximal effect.

SMILES	SW480 rereplic	Gal4-VP16 FLuc	KB-3-1 cytotox	RORgamma inh	MCF10A rerep	KB-V1 MDR tox
CC1CCN(C(=S)Nc2ccc(SC(F)F)cc2)CC1	-5%	11µM*	i	7.9µM*	-2%	i
CC(=O)c1cc(C#N)c(NCCCN(C)C)nc1C	-14%	-18%	i	20%	-3%	i
CCCCNC(=O)c1c(C)oc2ncn(CC(C)C)c(=O)c12	·	·	i	·	·	i
CCC(C)(C)NC(=O)COc1ccc(C(=O)c2ccccc2)cc1	8%	13µM*	i	34%	-1%	?
CN(Cc1nc(-c2ccncc2)no1)S(=O)(=O)c1ccccc1	-2%	9%	i	2.5µM*	0%	i
FC(F)Sc1ccc(N=C2NN=C(c3ccc4c(c3)OCCO4)CS2)cc1	12µM*	5%	?	-20%	?	?
COc1ccc(C2NC(c3ccc4c(c3)OCO4)=CC(c3ccccc3O)N2)cc1OC (centres undefined)	·	·	i	·	·	?
CC(/C=N/Nc1nc(C)cc(=O)[nH]1)=C\c1ccccc1	?	?	i	-2%	19%	i
CCCNC(=O)CCn1c(-c2ccc(C)cc2)cc(C(=O)OCC)c1C	1%	0%	i	-4%	-2%	i
CCCNC(=S)Nc1ccc(Br)cc1	-2%	?	i	11µM*	14%	i
O=C(NCCc1ccccc1)c1nc2c(nnn2Cc2ccccc2Cl)c(=O)[nH]1	-6%	13%	i	-23%	48%	15µM*
CCn1c(COc2ccccc2)nnc1SCC(=O)CC(=O)Nc1ccccc1OC	-1%	22µM*	i	?	29%	i
Cc1ccc(S(=O)(=O)N2CCCC2C(=O)N(C)Cc2cccs2)cc1 (centres undefined)	-6%	-2%	i	26%	7%	21µM*
S=c1[nH]nc(-c2ccccc2)n1/N=C/c1ccc(-c2ccccc2Cl)o1	1%	?	i	4.5µM*	8.2µM*	13µM*
CCC/C=C(\CCC)C(NC(=O)Oc1ccc(F)cc1)c1ccc(C(=O)OC)cc1 (centres undefined)	·	-1%	·	3%	·	·
CCc1nnc(NS(=O)(=O)c2ccc(N/C=C\C(=O)c3ccc4ccccc4c3)cc2)s1	14%	-5%	i	?	23µM*	i
O=C(CCSc1ccccc1)Nc1ccc(S(=O)(=O)Nc2ncccn2)cc1	12%	2%	i	5%	-4%	i
COc1ccccc1/C=C/C(=O)NCC(=O)N/N=C/c1ccccc1	-14%	9%	i	6%	-2%	?
COc1cccc(C(=O)CSc2nccn2C)c1	3%	?	i	10µM*	-8%	i
CCOC1=C2CN(S(=O)(=O)c3ccc(C)cc3)[C@@H](c3ccc(CC)cc3)C[C@H]2[C@H]2C(=O)N(c3ccccc3)C(=O)[C@H]2C1	·	·	i	·	·	i
CC(C)C[C@H](CO)N(Cc1ccccc1)S(=O)(=O)N(Cc1ccccc1)[C@@H](CO)CC(C)C	18%	·	?	·	?	21µM*!
Cc1cc2nc(/N=C(\N)NC(=O)C(C)C)nc(C)c2cc1C	28%	-1%	15µM*	-33%	-3%	i
Cn1cc(CNCc2cn[nH]c2-c2ccc(F)cc2)c(-c2ccc3c(c2)OCCO3)n1	-6%	0%	i	12%	-7%	i
CC1NC(=O)COC1c1ccccc1 (centres undefined)	·	·	i	·	·	i
Nc1nc(N)c(-c2cccc(C(F)(F)F)c2)c(Cc2cccc(C(F)(F)F)c2)n1	?	·	7.3µM*	·	?	?
SMILES	SW480 rereplic	Gal4-VP16 FLuc	KB-3-1 cytotox	RORgamma inh	MCF10A rerep	KB-V1 MDR tox
Cc1cccc(NC(=O)CSc2nc(C3CCCC3)nc3c2c(=O)n(C)c(=O)n3C)c1C	·	·	i	·	·	i
Cc1ccc(/C=C2\SC(=S)N(CCCC(=O)NNC(=O)c3ccccc3O)C2=O)cc1	1%	2.8µM*	i	1.6µM*	2%	i
O=C(CSc1nnc(-c2cccs2)n1-c1ccccc1)N1CCCc2ccccc21	16%	4%	i	33%	?	16µM*
C=C(Br)Cn1c(CCC)nc2ccccc21	-1%	-4%	i	?	20%	i
Cc1ccc(C(=O)CSc2nnnn2-c2ccccc2)o1	-24%	-3%	i	?	0.41µM*	i
CCOC(=O)c1sc(N(Cc2ccccc2)C(=O)COC(=O)c2ccc(O)cc2)nc1C	?	?	i	?	9.2µM*	i
Cc1ccc(CNc2nc(-c3ccco3)nn2C(=O)c2ccccc2[N+](=O)[O-])cc1	·	·	i	·	·	?
O=C(NCc1ccccc1F)C1CCN(c2nnc(-n3cccc3)s2)CC1	·	·	i	·	·	i
COc1ccc(-c2noc(CC(=O)N(C)c3cccc(C)c3)n2)cc1	·	·	i	·	·	i
O=C(N/N=C\C=C\c1ccc2c(c1)OCO2)C1COc2cc3ccccc3cc2O1 (centres undefined)	0%	?	i	7.1µM*	-1%	?
O=C(NC(=S)N1CCN(C/C=C/c2ccccc2)CC1)c1ccc(Cl)nc1	3%	0.32µM*	i	0.11µM*	5%	i
O=C(NC(=S)Nc1ccc(N2CCOCC2)cc1)c1cncc(Br)c1	-5%	8.9µM*	i	5µM*	-3%	?
C#CCCCO/N=C1/C[C@@H](O)[C@@H](O)[C@@H]2[C@@H]3C(=O)N(c4cccc(Oc5ccccc5)c4)C(=O)[C@H]3CC[C@@H]12	·	5%[10 µM]	·	1%[10 µM]	·	·
COc1ccc(-n2cnc3cc(NCc4cccs4)ccc32)cc1	9%	7%	i	14µM*	?	i

Source: PubChem BioAssay
